Targets with a hit are over-represented here; the source holds about 7,900 in all. About 0.6% of all pairs of compound and target were hits.
Each target was assayed with C1=CC=C2C(=C1)C3=NNC4=CC=CC(=C43)C2=O (assay: log2 fold change, soluble protein after heating vs DMSO (PISA); higher = thermal stabilisation; K562 cells, 10 uM, 30 min; active = over 0.2 and 3.5 SD of the protein, either way, in both replicates (recomputed)).
In short: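 Aliquots of K562 cells (2×10^6 cells/mL) treated with 10 μM compound for 30 min were heated for 3 min over 48°C-58°C. After pooling and extraction in PBS with 0.5% NP-40 at 4°C, soluble protein from a 21,000xg, 90 min spin was quantified by TMTpro 16plex LC-MS/MS with channel sums equalised. Thermal stability is expressed against control samples, from duplicates, as a log2 fold change.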

Sequence of UniProt P49448 (P49448 whole entry, looked up): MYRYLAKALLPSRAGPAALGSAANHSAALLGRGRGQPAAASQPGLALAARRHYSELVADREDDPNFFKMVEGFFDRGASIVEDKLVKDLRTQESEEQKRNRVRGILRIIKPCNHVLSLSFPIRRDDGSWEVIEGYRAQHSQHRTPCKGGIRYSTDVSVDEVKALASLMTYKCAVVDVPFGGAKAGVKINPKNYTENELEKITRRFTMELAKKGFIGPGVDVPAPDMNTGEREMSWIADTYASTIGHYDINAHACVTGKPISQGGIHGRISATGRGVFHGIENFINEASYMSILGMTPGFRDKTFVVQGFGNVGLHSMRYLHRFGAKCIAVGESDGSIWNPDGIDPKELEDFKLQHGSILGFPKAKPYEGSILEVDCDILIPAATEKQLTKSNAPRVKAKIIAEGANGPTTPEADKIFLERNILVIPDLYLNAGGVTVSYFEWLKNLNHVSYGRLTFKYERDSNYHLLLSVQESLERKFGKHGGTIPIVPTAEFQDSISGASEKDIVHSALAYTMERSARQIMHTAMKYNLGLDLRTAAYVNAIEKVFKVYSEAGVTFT
Sequence of UniProt Q9H4A6 (Q9H4A6 whole entry, looked up): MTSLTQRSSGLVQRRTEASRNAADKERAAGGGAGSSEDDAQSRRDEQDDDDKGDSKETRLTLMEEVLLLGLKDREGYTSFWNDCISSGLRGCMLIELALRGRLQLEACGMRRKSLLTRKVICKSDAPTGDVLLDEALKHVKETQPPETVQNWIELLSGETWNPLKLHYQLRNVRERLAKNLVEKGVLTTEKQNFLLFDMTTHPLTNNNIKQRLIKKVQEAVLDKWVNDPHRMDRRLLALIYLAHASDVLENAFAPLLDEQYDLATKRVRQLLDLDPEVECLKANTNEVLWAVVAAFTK
Sequence of UniProt Q8IWJ2 (Q8IWJ2 whole entry, looked up): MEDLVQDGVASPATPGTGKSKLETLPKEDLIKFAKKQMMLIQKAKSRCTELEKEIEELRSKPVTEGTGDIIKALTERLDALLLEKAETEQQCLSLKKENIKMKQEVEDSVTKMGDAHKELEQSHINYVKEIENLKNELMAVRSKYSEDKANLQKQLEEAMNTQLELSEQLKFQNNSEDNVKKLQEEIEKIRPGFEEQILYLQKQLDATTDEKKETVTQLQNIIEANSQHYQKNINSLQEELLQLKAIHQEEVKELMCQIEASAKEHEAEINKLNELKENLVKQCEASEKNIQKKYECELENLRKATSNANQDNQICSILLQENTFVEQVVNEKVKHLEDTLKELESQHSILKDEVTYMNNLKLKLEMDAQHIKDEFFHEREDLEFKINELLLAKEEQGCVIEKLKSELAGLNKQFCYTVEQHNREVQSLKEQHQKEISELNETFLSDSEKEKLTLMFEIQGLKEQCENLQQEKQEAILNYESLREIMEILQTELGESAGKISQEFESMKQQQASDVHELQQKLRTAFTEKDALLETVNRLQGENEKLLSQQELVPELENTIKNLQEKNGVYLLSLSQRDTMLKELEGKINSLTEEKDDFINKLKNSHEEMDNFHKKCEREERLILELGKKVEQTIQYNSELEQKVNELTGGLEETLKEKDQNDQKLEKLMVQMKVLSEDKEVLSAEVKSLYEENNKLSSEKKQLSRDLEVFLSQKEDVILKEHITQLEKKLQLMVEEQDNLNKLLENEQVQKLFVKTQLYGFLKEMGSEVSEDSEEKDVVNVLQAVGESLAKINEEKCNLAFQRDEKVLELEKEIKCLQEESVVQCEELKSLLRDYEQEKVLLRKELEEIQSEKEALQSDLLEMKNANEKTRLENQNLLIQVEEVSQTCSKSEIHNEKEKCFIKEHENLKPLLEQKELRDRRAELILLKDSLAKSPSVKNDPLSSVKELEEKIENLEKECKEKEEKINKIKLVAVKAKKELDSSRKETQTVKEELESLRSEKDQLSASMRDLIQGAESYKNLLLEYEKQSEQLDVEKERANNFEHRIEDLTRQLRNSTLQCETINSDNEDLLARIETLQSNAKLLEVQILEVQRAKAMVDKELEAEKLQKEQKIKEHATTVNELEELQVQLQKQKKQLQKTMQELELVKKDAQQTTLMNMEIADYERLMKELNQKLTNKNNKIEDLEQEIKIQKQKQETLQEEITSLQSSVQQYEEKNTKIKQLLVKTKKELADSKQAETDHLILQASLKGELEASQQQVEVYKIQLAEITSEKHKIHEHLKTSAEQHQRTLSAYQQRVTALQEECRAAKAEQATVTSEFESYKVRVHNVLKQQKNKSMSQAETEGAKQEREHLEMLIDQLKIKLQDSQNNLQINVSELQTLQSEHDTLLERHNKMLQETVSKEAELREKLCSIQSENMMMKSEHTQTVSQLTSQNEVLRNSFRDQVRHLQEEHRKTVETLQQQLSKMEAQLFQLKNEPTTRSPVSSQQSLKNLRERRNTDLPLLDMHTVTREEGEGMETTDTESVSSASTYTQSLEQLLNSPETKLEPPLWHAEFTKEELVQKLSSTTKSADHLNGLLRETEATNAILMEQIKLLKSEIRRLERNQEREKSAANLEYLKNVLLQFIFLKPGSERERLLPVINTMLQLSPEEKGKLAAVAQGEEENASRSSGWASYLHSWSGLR
Sequence of UniProt P36969 (P36969 whole entry, looked up): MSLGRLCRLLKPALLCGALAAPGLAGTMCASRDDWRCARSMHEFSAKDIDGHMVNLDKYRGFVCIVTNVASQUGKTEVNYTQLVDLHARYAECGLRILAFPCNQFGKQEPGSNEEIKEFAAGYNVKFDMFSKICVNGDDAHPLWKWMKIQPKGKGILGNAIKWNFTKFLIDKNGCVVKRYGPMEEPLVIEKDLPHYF
Sequence of UniProt O60725 (O60725 whole entry, looked up): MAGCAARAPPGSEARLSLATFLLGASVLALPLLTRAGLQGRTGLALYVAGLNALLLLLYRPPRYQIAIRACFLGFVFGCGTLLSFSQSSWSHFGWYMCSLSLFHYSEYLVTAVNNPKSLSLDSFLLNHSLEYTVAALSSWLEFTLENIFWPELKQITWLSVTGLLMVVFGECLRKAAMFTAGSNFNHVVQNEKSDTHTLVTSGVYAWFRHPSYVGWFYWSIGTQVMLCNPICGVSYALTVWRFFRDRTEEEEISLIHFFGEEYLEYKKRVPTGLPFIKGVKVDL
Sequence of UniProt Q9Y692 (Q9Y692 whole entry, looked up): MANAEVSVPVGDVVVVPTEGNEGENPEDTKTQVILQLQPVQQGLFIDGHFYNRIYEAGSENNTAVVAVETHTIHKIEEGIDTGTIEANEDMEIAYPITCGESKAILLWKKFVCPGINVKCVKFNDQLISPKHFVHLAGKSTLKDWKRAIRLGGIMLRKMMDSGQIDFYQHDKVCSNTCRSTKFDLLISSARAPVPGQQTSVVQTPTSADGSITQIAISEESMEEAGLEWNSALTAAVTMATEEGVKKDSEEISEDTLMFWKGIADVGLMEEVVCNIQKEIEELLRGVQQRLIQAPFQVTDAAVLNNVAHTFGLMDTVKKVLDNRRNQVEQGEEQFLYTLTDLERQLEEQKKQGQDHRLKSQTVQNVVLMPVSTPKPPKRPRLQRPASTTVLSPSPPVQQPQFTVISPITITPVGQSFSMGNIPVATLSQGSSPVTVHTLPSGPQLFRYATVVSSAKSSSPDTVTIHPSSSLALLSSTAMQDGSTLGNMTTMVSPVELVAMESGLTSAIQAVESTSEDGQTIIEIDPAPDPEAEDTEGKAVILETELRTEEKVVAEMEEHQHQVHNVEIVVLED
Sequence of UniProt O43824 (O43824 whole entry, looked up): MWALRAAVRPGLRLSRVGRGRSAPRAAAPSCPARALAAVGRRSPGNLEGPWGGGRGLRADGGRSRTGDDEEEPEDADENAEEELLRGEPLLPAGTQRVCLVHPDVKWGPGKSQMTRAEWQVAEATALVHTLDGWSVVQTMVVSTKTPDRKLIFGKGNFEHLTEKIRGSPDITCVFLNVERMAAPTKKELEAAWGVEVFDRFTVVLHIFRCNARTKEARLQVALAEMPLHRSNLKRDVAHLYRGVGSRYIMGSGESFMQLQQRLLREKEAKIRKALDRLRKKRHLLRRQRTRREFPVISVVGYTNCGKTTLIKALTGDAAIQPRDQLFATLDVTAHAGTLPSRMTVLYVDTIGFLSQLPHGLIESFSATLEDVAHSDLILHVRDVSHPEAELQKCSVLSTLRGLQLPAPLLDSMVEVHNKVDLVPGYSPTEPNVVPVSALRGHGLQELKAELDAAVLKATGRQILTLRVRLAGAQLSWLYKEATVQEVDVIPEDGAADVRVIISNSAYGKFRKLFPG
Sequence of UniProt Q53FT3 (Q53FT3 whole entry, looked up): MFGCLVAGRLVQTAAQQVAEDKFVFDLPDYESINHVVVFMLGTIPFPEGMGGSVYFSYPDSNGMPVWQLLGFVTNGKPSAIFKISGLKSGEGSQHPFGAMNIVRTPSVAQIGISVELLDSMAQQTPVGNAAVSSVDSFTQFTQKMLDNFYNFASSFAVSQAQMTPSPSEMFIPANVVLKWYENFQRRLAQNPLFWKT
Sequence of UniProt P55084 (P55084 whole entry, looked up): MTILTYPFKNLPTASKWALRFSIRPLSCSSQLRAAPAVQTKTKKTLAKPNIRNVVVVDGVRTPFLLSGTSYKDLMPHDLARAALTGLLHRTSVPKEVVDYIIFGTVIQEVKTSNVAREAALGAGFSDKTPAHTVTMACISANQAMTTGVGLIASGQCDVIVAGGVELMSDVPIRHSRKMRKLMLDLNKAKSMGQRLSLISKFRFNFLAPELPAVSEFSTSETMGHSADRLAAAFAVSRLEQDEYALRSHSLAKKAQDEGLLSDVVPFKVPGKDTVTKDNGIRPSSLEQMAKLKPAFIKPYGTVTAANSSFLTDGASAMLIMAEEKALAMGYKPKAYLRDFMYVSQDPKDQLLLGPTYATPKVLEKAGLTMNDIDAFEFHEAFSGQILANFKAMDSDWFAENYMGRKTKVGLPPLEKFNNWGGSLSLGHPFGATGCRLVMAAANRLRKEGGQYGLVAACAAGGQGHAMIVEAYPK
Sequence of UniProt P02008 (P02008 whole entry, looked up): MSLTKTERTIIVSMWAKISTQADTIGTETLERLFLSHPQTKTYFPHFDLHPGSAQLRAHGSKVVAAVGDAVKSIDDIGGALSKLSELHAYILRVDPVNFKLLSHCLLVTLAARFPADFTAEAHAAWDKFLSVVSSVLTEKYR

log2 fold change, inactive:
FKBP3 (UniProt Q00688) -0.001
GPX4 (UniProt P36969) -0.063
HEXA (UniProt P06865) -0.023
HECTD1 (UniProt Q9ULT8) -0.035
GLUD2 (UniProt P49448) 0.027
GBF1 (UniProt Q92538) 0.033
HIKESHI (UniProt Q53FT3) -0.03
HBZ (UniProt P02008) 0.017
HIP1 (UniProt O00291) -0.166
HADHB (UniProt P55084) 0.259
GTPBP6 (UniProt O43824) -0.05
GOLPH3 (UniProt Q9H4A6) -0.007
GSTO1 (UniProt P78417) 0.031
GYG1 (UniProt P46976) 0.083
ICMT (UniProt O60725) -0.038
FANCD2 isoform 1 (UniProt Q9BXW9) -0.012
GMEB1 (UniProt Q9Y692) -0.089
GALNT2 (UniProt Q10471) 0.046
GCC2 (UniProt Q8IWJ2) -0.021
HAX1 (UniProt O00165) 0.156
GGT7 (UniProt Q9UJ14) -0.01
HDAC7 isoform 5 (UniProt Q8WUI4) -0.171
HSPA8 (UniProt E9PK54) -0.095

Source: the supplement of paper PMC10849652
